In PubChem BioAssay (NCATS):
A number with no mark means an inactive call. Results filed as inconclusive are left out. Where a call stands in place of a potency, no number is given. Calls of active or inactive are those of the source. Unless noted, calls follow the shape of the dose curve; as a rule, active = well fitted curve in the direction sought with a large enough effect; inconclusive = small, poorly fitted or top-dose-only effect, or another doubt; inactive = no such curve, though single readings can be large; an effect the other way counts as inactive or inconclusive.

Experiments:
[1] = target: Lysosomal acid glucosylceramidase (Homo sapiens) (UniProt P04062); test: Glucocerebrosidase-p2 (AID 348; in the data active = potency below about 10 µM; also: potency is read from the fitted curve at half-maximal effect); conditions: purified GBA, blue fluorogenic substrate, 40 min
How it was run: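 Normal human glucocerebrosidase (0.2 nM) with blue fluorogenic substrate (80 uM final) in citrate/phosphate pH 5.9 with 10mM sodium taurocholate, 0.01% tween-20; 40 min RT, NaOH/glycine stop; fluorescence Ex 365/Em 440; AC50 from a titration from 0.6 nM upwards.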

[2] = AP1 Signaling Pathway (AID 357; active = well fitted curve in either direction with a large enough effect, not every such curve was filed as active;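 also: ME-180 reporter cells stimulated with EGF at its EC50 level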); conditions: ME-180 AP-1-bla reporter, EGF-induced, beta-lactamase ratio, 5 h; at 7.69 µM (top of the series) unless noted
How it was run: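 AP-1-bla ME-180 cells, Opti-MEM + 0.5% dialyzed FBS, plated overnight 37 °C. Cpd titration + EC50 EGF, 5 h 37 °C. CCF4 2.5 h RT; ex 405, em 460/530 ratio → %activity, AC50.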

[3] = Stat Signaling Pathway (AID 446; active = well fitted curve in either direction with a large enough effect, not every such curve was filed as active;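 also: ME-180 cervical cancer cells given 40 pM IL-6 alongside compound; SIE-controlled beta-lactamase reporter measured as 460/530 nm FRET emission ratio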); conditions: ME-180 SIE beta-lactamase reporter, IL-6 stimulated, 5 h; at 7.69 µM (top of the series) unless noted
How it was run: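 Compound effects on IL-6-induced STAT reporter activity were measured in ME-180 cells. After overnight culture, cells were co-treated with 40 pM IL-6 for 5 hrs before beta-lactamase substrate loading at room temperature.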

[4] = target: Glucocorticoid receptor (Homo sapiens) (UniProt P04150); test: GR-GFP Redistribution (AID 450;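 active = compounds whose dose series gives a full or clear partial fitted curve of increased nuclear translocation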; also: potency is read from the fitted curve at half-maximal effect); conditions: U2OS GR-GFP nuclear translocation, laser cytometry, 2 h
[5] = target: Glucocorticoid receptor (Homo sapiens) (UniProt P04150); test: GR-EFC Redistribution (AID 451; calls by dose curve; also: potency is read from the fitted curve at half-maximal effect); conditions: CHO-K1 GR-EFC translocation, beta-gal luminescence, 2 h
How it was run: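 CHO-K1 cells stably expressing nuclear-localized β-gal enzyme acceptor and GR fused C-terminally to the enzyme donor fragment; ligand-driven nuclear translocation restores β-gal by complementation. Compounds titrated up to 46 uM final, 2 h at 37 °C; luminescence read.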

[6] = target: Mitogen-activated protein kinase 10 (Mus musculus) (UniProt Q61831); test: JNK3 AlphaScreen Assay (AID 530; active = well fitted curve in either direction with a large enough effect, not every such curve was filed as active;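 also: kinase came from lysate of stimulated human HepG2 cells; signal reports phosphorylation of biotinylated GST-cJun 1-79 at Ser73 with 10 µM ATP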); conditions: JNK3 lysate, c-Jun phosphorylation; series mostly up to 57.1 µM
How it was run: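 Phosphorylation of biotinylated GST-cJun(1-79) at Ser73 is measured by AlphaScreen proximity luminescence. Enzyme is JNK3 in HepG2 lysates activated with interleukin-1beta and tumor necrosis factor alpha; ATP is 10 uM final.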

[7] = target: Cytochrome P450 3A4 (Homo sapiens) (UniProt P08684); test: qHTS Assay for Activators of Cytochrome P450 3A4 (AID 885); conditions: recombinant CYP3A4, Luciferin-PPXE luminescence, 60 min; series mostly up to 57.1 µM; also: nearly all actives have a fitted effect of over 65% in size
How it was run: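 CYP3A4 activity: Luciferin-PPXE O-dealkylation, 25uM substrate, 200mM KPO4, RT throughout. Read-out is luciferase luminescence; higher values reflect activation.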

[8] = target: Dual specificity protein kinase CLK4 (Homo sapiens) (UniProt Q9HAZ1); test: qHTS Assay for Inhibitors of CDC-like Kinase 4 (Kinase-Glo Assay) (AID 1770); conditions: recombinant Clk4, Kinase-Glo ATP depletion luminescence; series mostly up to 66.7 µM; also: nearly all actives have a fitted effect of over 65% in size; also: potency is read from the fitted curve at half-maximal effect
How it was run: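 25 nM Clk4 with 100 uM RS repeat peptide and 1 uM ATP (final) in Tris pH7.5, 10 mM MgCl2, 4.5 h at room temperature. Remaining ATP measured by Kinase-Glo luciferase luminescence.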

[9] = target: Dual specificity protein kinase CLK4 (Homo sapiens) (UniProt Q9HAZ1); test: qHTS Assay for Inhibitors of CDC-like Kinase 4 (ADP-Glo Assay) (AID 1771); conditions: recombinant CLK4, ADP-Glo luminescence; series mostly up to 80 µM; also: nearly all actives have a fitted effect of over 70% in size; also: potency is read from the fitted curve at half-maximal effect
How it was run: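 ADP production was read by ADP-Glo luminescence after residual ATP depletion, following 1 h room-temperature reaction of 25 nM Clk4, 1 uM ATP and 100 uM RS peptide with MgCl2, EGTA, DTT and Triton X-100.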

[10] = target: Dual specificity protein kinase CLK4 (Homo sapiens) (UniProt Q9HAZ1); test: qHTS Assay for Inhibitors of CDC-like Kinase 4 (ADP-FP Assay) (AID 1795); conditions: Transcreener ADP fluorescence polarization; series mostly up to 50 µM; also: nearly all actives have a fitted effect of over 60% in size; also: potency is read from the fitted curve at half-maximal effect;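 as to activity change, negative = inhibition: recombinant human CLK4 phosphorylating RS repeat peptide at 1 µM ATP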
How it was run: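 Recombinant Clk4 (6.25 nM) phosphorylated 100 uM RS repeat peptide with 1 uM ATP in 25 mM Tris pH 7.5, 10 mM MgCl2, 0.5 mM EGTA, 2.5 mM DTT, 0.01% Triton X-100 for 1 h. ADP was detected by Transcreener ADP2 competitive fluorescence polarization after 30 min at room temperature.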

[11] = target: Ubiquitin carboxyl-terminal hydrolase 1 (Homo sapiens) (UniProt O94782); test: Inhibitors of USP1/UAF1: Pilot qHTS (AID 504865); conditions: purified USP1/UAF1, Ub-rhodamine cleavage fluorescence; series mostly up to 54.9 µM;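 also: rhodamine fluorescence freed from ubiquitin-rhodamine substrate followed over time; top concentration of the series differs between compounds; nearly all actives have a fitted effect of over 35% in size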
How it was run: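 USP1/UAF1 complex at 1 nM preincubated 15 min at room temperature with compound, then Ub-Rho substrate added at 150 nM final. Fluorescence (480/540 nm) read kinetically in 50 mM HEPES pH 7.8, 0.5 mM EDTA, 1 mM TCEP, 0.1 mg/ml BSA, 0.01% Tween-20.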

[12] = Primary qHTS for small molecule stabilizers of the endoplasmic reticulum resident proteome: Secreted ER Calcium Modulated Protein (SERCaMP) assay (AID 1508630); conditions: SH-SY5Y GLuc-SERCaMP (Gaussia luciferase released on ER calcium loss) secretion, thapsigargin, luminescence; series mostly up to 38.4 µM
How it was run: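 The SH-SY5Y reporter protocol was run at 3 concentrations up to 38.3 uM (primary) or 11 concentrations (follow-up): 16 h compound, 100 nM thapsigargin for 4 h, then extracellular luciferase luminescence.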

[13] = target: Cytochrome P450 1A2 (Homo sapiens) (UniProt P05177); test: p450-cyp1a2 (AID 410; calls by dose curve; also: potency is read from the fitted curve at half-maximal effect); conditions: recombinant CYP1A2, luciferin-ME demethylation, luminescence; series mostly up to 57 µM
How it was run: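 Luminescent demethylation readout: Luciferin-ME (100uM, equal to Km) turned over by 20nM CYP1A2 for 60 min at room temperature after NADPH regeneration addition, following 10 min compound preincubation. Normalization used 57 uM furafylline as full inhibition.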

[14] = target: 3',5'-cyclic-AMP phosphodiesterase 4B (Homo sapiens) (UniProt Q07343); test: qHTS Assay for Inhibitors of PDE-IV (AID 607; active = well fitted activation curve with a large enough effect in the main read-out, with a control signal flat, not every such curve was filed as active); conditions: HEK293 ACTOne CNG channel cells, membrane potential fluorescence; series mostly up to 22.9 µM
How it was run: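 ACTOne HEK293 cells carry a modified cAMP-gated CNG channel and express endogenous PDE4; plated 1000 cells/well, compounds up to 22.9 uM final. Membrane-potential dye fluorescence (ex 535/em 590) was read; parental cells received 10 uM forskolin + 100 uM RO 20-1724.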

[15] = qHTS Assay for Identification of Small Molecule Agonists for Hypoxia Response Element Signaling Pathway (AID 914; active = well fitted activation curve with a large enough effect in the signal ratio, with a control signal flat, not every such curve was filed as active; the % refers to the signal ratio; also: potency is read from the fitted curve at half-maximal effect); conditions: ME-180 (cervical carcinoma) HRE-bla reporter, beta-lactamase ratio, CoCl2, 17 h; activation: hits give high values
How it was run: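 In Opti-MEM containing 0.5% dialyzed FBS and 10 mM HEPES, ME-180 HRE-bla cells received a compound titration and EC50 CoCl2. They were incubated 17 hours, then CCF4-loaded 2.5 hours at room temperature before ratio reading.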

[16] = target: Cytochrome P450 2C9 (Homo sapiens) (UniProt P11712); test: qHTS Assay for Inhibitors and Substrates of Cytochrome P450 2C9 (AID 883); conditions: recombinant CYP2C9, luciferin-H luminescence, 60 min; series mostly up to 57.1 µM; also: potency is read from the fitted curve at half-maximal effect; nearly all actives have a fitted effect of over 60% in size
How it was run: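 A luminogenic readout tracked human CYP2C9 (10nM) converting deoxyluciferin (100uM, at KM) in 25mM KPO4 during 60 min at 37C with regenerated NADPH. Values normalized to 57uM sulphaphenazole as complete inhibition.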

[17] = NFAT Signaling Pathway (AID 444; active = well fitted curve in either direction with a large enough effect, not every such curve was filed as active;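 also: carbachol stimulus at about its EC50 of 1 µM final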); conditions: Jurkat NFAT-bla M1, carbachol, beta-lactamase ratio, 5 h; at 7.69 µM (top of the series) unless noted
How it was run: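 Jurkat cells carrying an NFAT-driven β-lactamase reporter and co-transfected muscarinic M1 receptor were treated with compound plus carbachol (1 uM final, an EC50 level) for 5 h at 37 °C. CCF4 loading followed for 1 h at RT; 460/530 nm ratio gave %activity.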

[18] = target: Cytochrome P450 3A4 (Homo sapiens) (UniProt P08684); test: qHTS Assay for Inhibitors and Substrates of Cytochrome P450 3A4 (AID 884); conditions: recombinant CYP3A4, Luciferin-PPXE luminescence; series mostly up to 57.1 µM; also: potency is read from the fitted curve at half-maximal effect; nearly all actives have a fitted effect of over 50% in size
How it was run: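 Luminescent readout of luciferin produced by CYP3A4 (20 nM) dealkylation of Luciferin-PPXE, 25 uM (its KM). NADPH-driven reaction ran 60 min at RT after 10 min compound preincubation; data scaled to 57 uM ketoconazole as 100% inhibition.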

Dual specificity protein kinase CLK4 (Homo sapiens), sequence (Q9HAZ1 whole entry, looked up): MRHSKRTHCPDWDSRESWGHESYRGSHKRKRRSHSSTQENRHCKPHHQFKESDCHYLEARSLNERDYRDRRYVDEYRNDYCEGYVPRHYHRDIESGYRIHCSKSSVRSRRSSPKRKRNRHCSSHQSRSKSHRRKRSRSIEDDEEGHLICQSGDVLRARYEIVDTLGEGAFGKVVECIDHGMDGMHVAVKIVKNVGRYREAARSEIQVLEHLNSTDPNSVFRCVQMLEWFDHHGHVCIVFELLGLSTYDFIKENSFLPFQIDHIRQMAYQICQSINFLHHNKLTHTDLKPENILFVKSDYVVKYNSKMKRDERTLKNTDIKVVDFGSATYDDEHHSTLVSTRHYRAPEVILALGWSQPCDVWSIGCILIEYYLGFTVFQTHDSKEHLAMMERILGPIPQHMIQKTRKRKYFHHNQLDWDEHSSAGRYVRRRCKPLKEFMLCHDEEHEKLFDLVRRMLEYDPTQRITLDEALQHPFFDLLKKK
Glucocorticoid receptor (Homo sapiens), sequence (P04150 whole entry, looked up, the tested form may be a part): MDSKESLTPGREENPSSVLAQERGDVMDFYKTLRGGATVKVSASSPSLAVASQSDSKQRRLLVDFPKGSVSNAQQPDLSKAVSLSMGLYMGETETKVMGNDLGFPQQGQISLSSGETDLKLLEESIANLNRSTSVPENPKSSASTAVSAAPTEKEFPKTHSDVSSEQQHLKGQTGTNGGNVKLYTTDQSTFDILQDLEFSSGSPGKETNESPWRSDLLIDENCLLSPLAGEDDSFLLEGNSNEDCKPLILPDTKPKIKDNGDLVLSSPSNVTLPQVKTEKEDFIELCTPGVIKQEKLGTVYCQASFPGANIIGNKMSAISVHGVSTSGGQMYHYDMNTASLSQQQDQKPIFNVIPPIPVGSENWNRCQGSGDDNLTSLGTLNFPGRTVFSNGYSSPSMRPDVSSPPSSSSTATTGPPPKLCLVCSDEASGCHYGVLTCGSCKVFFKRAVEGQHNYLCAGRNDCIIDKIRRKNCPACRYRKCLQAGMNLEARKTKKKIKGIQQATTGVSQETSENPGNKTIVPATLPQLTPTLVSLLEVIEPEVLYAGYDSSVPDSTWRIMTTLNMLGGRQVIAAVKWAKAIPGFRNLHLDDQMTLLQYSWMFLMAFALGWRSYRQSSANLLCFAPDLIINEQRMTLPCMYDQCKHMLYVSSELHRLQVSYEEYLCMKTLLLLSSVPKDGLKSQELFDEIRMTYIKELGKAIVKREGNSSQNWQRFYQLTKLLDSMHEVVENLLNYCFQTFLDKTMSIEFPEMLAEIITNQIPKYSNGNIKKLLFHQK
Ubiquitin carboxyl-terminal hydrolase 1 (Homo sapiens), sequence (O94782 whole entry, looked up): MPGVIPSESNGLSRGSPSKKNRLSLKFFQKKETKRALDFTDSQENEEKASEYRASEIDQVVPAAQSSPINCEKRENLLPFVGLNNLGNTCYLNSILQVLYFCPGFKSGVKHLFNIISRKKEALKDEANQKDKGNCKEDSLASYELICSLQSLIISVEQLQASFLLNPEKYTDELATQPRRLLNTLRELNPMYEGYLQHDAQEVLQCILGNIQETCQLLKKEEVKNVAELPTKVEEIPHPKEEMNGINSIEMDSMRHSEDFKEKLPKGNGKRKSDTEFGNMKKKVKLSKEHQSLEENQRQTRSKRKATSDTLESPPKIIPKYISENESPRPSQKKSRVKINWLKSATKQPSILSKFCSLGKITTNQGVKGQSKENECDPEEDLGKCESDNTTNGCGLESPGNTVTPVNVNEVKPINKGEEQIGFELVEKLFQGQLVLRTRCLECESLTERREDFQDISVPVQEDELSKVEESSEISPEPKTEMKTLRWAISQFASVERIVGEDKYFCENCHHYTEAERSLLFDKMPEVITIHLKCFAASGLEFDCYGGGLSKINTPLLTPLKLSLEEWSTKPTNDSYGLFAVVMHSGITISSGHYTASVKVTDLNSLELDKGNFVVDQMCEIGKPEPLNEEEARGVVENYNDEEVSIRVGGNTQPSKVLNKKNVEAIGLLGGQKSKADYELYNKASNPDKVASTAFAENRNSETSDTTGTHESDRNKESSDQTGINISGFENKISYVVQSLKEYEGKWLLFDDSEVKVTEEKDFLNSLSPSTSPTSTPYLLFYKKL
Cytochrome P450 1A2 (Homo sapiens), sequence (P05177 whole entry, looked up): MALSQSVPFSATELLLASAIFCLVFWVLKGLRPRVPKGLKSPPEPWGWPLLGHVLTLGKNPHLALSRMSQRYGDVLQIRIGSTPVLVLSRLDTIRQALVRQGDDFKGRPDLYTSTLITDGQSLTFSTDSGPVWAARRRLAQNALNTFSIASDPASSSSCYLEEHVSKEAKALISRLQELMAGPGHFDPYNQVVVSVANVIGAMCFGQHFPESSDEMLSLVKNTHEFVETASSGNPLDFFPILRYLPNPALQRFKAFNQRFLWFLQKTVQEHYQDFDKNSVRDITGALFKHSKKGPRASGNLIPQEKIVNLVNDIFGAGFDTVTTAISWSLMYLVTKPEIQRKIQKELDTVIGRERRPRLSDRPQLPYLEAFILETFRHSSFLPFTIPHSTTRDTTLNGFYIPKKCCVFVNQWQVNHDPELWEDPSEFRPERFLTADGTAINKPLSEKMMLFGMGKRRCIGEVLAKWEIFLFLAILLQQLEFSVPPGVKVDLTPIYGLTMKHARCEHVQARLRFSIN
Cytochrome P450 3A4 (Homo sapiens), sequence (P08684 whole entry, looked up): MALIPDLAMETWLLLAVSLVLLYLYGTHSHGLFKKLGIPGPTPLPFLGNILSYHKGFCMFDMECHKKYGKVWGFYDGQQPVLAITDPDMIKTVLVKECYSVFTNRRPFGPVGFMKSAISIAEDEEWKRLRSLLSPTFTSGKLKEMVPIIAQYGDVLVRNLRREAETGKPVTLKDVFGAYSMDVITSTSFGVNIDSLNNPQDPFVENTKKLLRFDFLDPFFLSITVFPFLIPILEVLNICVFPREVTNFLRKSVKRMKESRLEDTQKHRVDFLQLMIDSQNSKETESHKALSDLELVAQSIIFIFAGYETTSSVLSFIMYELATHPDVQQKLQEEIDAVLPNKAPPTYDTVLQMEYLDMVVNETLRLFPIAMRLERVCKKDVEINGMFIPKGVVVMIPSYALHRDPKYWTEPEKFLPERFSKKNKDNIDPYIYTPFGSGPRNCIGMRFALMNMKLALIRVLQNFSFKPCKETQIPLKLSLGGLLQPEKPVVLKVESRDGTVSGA
3',5'-cyclic-AMP phosphodiesterase 4B (Homo sapiens), sequence (Q07343 whole entry, looked up): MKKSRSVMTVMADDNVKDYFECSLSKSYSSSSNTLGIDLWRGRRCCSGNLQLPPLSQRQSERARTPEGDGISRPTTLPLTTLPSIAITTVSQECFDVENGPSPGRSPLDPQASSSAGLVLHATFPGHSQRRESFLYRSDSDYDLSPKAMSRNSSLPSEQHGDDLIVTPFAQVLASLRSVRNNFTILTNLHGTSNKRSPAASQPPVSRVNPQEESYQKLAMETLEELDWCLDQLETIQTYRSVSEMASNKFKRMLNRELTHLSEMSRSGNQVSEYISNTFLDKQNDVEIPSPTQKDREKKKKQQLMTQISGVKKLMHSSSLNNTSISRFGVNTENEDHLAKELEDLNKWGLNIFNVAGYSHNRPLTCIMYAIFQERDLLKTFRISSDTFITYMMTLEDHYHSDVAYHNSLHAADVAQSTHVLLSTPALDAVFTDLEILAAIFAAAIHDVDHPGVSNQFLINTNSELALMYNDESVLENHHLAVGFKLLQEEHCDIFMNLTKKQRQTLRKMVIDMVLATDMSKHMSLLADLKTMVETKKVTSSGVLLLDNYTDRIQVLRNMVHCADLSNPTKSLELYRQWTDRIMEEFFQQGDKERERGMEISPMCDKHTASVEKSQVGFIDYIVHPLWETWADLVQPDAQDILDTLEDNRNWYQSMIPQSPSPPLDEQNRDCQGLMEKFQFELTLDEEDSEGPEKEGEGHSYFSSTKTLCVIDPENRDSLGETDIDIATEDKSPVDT
Lysosomal acid glucosylceramidase (Homo sapiens), sequence (P04062 whole entry, looked up): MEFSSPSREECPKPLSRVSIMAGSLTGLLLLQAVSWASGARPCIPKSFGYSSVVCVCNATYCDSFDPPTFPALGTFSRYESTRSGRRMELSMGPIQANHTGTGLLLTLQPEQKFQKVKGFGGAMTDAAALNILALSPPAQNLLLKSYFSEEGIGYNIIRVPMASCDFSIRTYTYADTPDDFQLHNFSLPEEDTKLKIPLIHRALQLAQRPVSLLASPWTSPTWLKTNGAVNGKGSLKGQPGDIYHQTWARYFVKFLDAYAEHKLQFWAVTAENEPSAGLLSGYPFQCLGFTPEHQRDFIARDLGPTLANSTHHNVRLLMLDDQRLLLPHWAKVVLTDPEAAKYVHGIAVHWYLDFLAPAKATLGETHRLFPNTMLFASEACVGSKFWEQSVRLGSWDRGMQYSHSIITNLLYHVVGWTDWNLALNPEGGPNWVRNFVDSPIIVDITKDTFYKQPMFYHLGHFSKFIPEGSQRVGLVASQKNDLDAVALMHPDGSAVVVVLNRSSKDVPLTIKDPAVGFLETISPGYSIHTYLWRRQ
Cytochrome P450 2C9 (Homo sapiens), sequence (P11712 whole entry, looked up): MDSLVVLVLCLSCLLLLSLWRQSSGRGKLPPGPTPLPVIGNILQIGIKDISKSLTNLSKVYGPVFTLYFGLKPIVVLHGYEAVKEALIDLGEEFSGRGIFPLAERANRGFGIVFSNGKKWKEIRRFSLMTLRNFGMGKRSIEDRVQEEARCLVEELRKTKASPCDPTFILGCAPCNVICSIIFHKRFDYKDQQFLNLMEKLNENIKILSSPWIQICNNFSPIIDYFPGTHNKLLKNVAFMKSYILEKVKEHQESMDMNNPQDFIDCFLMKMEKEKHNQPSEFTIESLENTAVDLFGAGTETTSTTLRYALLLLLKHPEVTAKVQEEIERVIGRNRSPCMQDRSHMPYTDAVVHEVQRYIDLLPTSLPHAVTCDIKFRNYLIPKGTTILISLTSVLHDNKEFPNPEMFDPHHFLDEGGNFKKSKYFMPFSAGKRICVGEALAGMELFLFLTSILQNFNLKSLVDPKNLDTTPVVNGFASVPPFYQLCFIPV

SMILES: COCCn1c(=O)c(-c2ccc(OC)cc2)nc2cnc(OCc3ccccc3)nc21
- Potency [1]: > 11.4 µM
- activity change, negative = inhibition [2]: -11.8%
- activity, negative = inhibition [3]: 7.46%
- Potency [4]: > 9.22 µM
- Potency [5]: > 46 µM
- Potency [6]: inactive
- Potency [7]: inactive
- Potency [8]: inactive
- Potency [9]: inactive
- Potency [10]: inactive
- Potency [11]: inactive
- outcome [12]: inactive

SMILES: COc1ccc(-n2c(=O)c(-c3cc(F)cc(F)c3)nc3cnc(N4CCOCC4)nc32)cc1
- Potency [1]: > 11.4 µM
- Potency [13]: 15.8 µM (active)
- Potency [4]: > 9.22 µM
- Potency [5]: > 46 µM
- Potency [6]: inactive
- Potency [14]: inactive
- Potency [7]: inactive
- Potency [15]: 1.58 µM (active)
- Potency [8]: inactive
- Potency [9]: inactive
- Potency [10]: inactive
- Potency [11]: inactive
- outcome [12]: inactive

SMILES: CN(C)c1ncc2nc(-c3ccccc3)c(=O)n(CCc3ccccc3)c2n1
- Potency [1]: > 11.4 µM
- Potency [13]: 20 µM (active)
- Potency [4]: > 9.22 µM
- Potency [5]: > 46 µM
- Potency [14]: inactive
- Potency [16]: 0.631 µM (active)
- Potency [15]: 3.16 µM (active)
- Potency [8]: inactive
- Potency [9]: inactive
- Potency [10]: inactive
- Potency [11]: inactive
- outcome [12]: inactive

SMILES: Cn1cc(-c2nc3cncnc3n(Cc3ccccc3Cl)c2=O)c2ccccc21
- Potency [1]: > 11.4 µM
- Potency [13]: 3.16 µM (active)
- activity change, negative = inhibition [17]: 3.77%
- Potency [4]: > 9.22 µM
- Potency [5]: > 46 µM
- Potency [14]: inactive
- Potency [7]: inactive
- activation [15]: 15.7%
- Potency [8]: inactive
- Potency [9]: inactive
- Potency [10]: inactive
- Potency [11]: inactive
- outcome [12]: inactive

SMILES: CN(C)c1ncnc2ccc(-c3cccc(C#N)c3)cc12
- Potency [1]: > 11.4 µM
- activity change, negative = inhibition [2]: -26.8%
- activity, negative = inhibition [3]: 21.1%
- Potency [4]: > 46 µM
- Potency [5]: > 46 µM
- Potency [6]: inactive
- Potency [14]: inactive
- Potency [7]: inactive
- Potency [8]: 14.1 µM (active)
- Potency [9]: 15.8 µM (active)
- Potency [10]: inactive
- Potency [11]: inactive
- outcome [12]: inactive

SMILES: c1cncc(-c2cncnc2NCc2cccs2)c1
- Potency [1]: > 11.4 µM
- Potency [13]: 0.316 µM (active)
- activity change, negative = inhibition [17]: 23.6%
- activity, negative = inhibition [3]: -4.79%
- Potency [4]: > 46 µM
- Potency [5]: > 46 µM
- Potency [6]: inactive
- Potency [14]: inactive
- Potency [18]: 2 µM (active)
- Potency [7]: inactive
- Potency [8]: inactive
- Potency [9]: inactive
- Potency [10]: inactive
- Potency [11]: inactive
- outcome [12]: inactive

SMILES: CS(=O)(=O)Nc1cccc(-c2ccc3ncnc(NCc4cccs4)c3c2)c1
- Potency [1]: > 11.4 µM
- Potency [13]: 0.0794 µM (active)
- activity, negative = inhibition [3]: -2.34%
- Potency [4]: > 46 µM
- Potency [5]: > 46 µM
- Potency [6]: inactive
- Potency [18]: 3.16 µM (active)
- Potency [7]: inactive
- Potency [8]: 7.94 µM (active)
- Potency [9]: 7.94 µM (active)
- Potency [10]: 5.01 µM (active)
- Potency [11]: inactive
- outcome [12]: inactive
